For 8 molecules, growth results are on record in PubChem BioAssay (NCI).

The panel holds about 83,000 compounds, 20% with a hit somewhere; the sample as a whole holds those more often.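 How to read the values: 0–100, growth inhibition (40 = 60% inhibited); 0, no net growth; -100 to 0, cell death (-40 = 40% of starting cells died; -100 = all dead).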 Unmarked numbers belong to inactive results. Calls of active or inactive are those of the source. The calls were made as follows: active = growth percent below 10; inactive = the rest.

Some test systems named below: NCI-H23 lung; NCI-H226 lung; NCI-H322M lung; HOP-62 NSCLC; NCI-H460 lung; HOP-92 NSCLC; NCI-H522 lung; A549/ATCC NSCLC; 786-0 renal; COLO 205 colon; DU-145 prostate; K-562 leukemia; MALME-3M melanoma; MDA-MB-231 breast; RXF 393 renal; SF-268 CNS; SF-295 CNS; SF-539 CNS; UACC-257 melanoma; M14 melanoma.
Test in all cases: NCI-60 one-dose screen, 48 h (100 = growth as untreated, 0 = no growth, -100 = all killed)
Common to all, as to conditions: 10 µM unless noted

As for `Nc1ccc([N+](=O)[O-])cc1N=C/C=C/c1ccccc1`, the growth was 76.9% in the experiment on NCI-H23 lung; 72% in the experiment with NCI-H226 lung; 87.8% in the experiment on NCI-H322M lung; 88% with HOP-62 NSCLC; 54% in the experiment on NCI-H460 lung; 82.2% with HOP-92 NSCLC. Also, the growth in the experiment with NCI-H522 lung is 10.8%; in the experiment with A549/ATCC NSCLC it was 72.7%; in the experiment on 786-0 renal it was 78.6%; in the experiment with COLO 205 colon, 65.5%; in the experiment with DU-145 prostate, 77.4%; with K-562 leukemia, 29.5%. The growth was 138% with MALME-3M melanoma; 47.6% with MDA-MB-231 breast; 85.1% in the experiment with RXF 393 renal; 51.4% in the experiment on SF-268 CNS; 109% in the experiment on SF-295 CNS; 79% in the experiment with SF-539 CNS. The growth with UACC-257 melanoma is 86.5%; in the experiment with M14 melanoma, 68.4%.
`Cc1cc(C(=O)Nc2cc(Nc3ncccc3-c3ncnc4nc[nH]c34)ccc2F)cc(C(F)(F)F)c1`: the growth in the experiment with NCI-H23 lung was 25.2%; in the experiment on NCI-H226 lung, 39.9%; with NCI-H322M lung, 106%; in the experiment with HOP-62 NSCLC, 38.5%; in the experiment with NCI-H460 lung, 48.8%; with HOP-92 NSCLC it was -5.43% (active). Also, the growth in the experiment with NCI-H522 lung is 63.1%; in the experiment with A549/ATCC NSCLC, 55.7%; in the experiment on 786-0 renal, 63.5%; in the experiment on COLO 205 colon, 13.4%; in the experiment on DU-145 prostate, 74.8%; in the experiment with K-562 leukemia, 4.38% (active). Moreover, the growth in the experiment with MALME-3M melanoma is 108%; in the experiment on MDA-MB-231 breast, 22.9%; in the experiment with RXF 393 renal, 100%; with SF-268 CNS it was 67.3%; in the experiment with SF-295 CNS it was 78.4%; in the experiment with SF-539 CNS, 21.4%. For the same molecule, the growth in the experiment on UACC-257 melanoma is 10.7%; in the experiment on M14 melanoma it was 5.2% (active).
In the case of `CCCCCn1sc(=O)n(Cc2ccc(CNC(=O)OCc3ccc4c(Cl)cc(Cl)c(O)c4n3)cc2)c1=O`, the growth in the experiment on NCI-H23 lung was 73.2%; with NCI-H226 lung, 65.8%; in the experiment with NCI-H322M lung, 55.7%; in the experiment on HOP-62 NSCLC it was 41.7%; with NCI-H460 lung it was 27.1%; in the experiment on HOP-92 NSCLC it was 76.2%. The growth in the experiment on NCI-H522 lung is 66.1%; in the experiment on A549/ATCC NSCLC, 49.7%; in the experiment with 786-0 renal it was 61.2%; in the experiment on COLO 205 colon, 106%; with DU-145 prostate, 63.9%; with K-562 leukemia, 45.8%. In addition, the growth is 70.4% in the experiment with MALME-3M melanoma; 75.6% in the experiment on MDA-MB-231 breast; 32.5% in the experiment on RXF 393 renal; 66.6% in the experiment with SF-268 CNS; 35.1% in the experiment with SF-295 CNS; 77.1% in the experiment with SF-539 CNS. The growth in the experiment on UACC-257 melanoma is 87.9%; in the experiment with M14 melanoma, 58.8%.
For `COc1cc(C(=O)c2c(N)ncn2-c2ccccc2)cc(OC)c1OC`, the growth in the experiment on NCI-H23 lung was 101%; with NCI-H226 lung, 84%; with NCI-H322M lung, 104%; with HOP-62 NSCLC, 77.1%; in the experiment on NCI-H460 lung, 106%; in the experiment on HOP-92 NSCLC, 96.2%. The growth with NCI-H522 lung was 50.5%; in the experiment on A549/ATCC NSCLC, 106%; in the experiment with 786-0 renal it was 88.7%; with COLO 205 colon, 97.4%; with DU-145 prostate, 100%; in the experiment on K-562 leukemia, 76.4%. Further, the growth with MALME-3M melanoma was 106%; with MDA-MB-231 breast, 103%; in the experiment with RXF 393 renal it was 86.8%; with SF-268 CNS, 101%; in the experiment on SF-295 CNS, 91%; with SF-539 CNS, 87%. Further, the growth in the experiment with UACC-257 melanoma was 109%; in the experiment on M14 melanoma, 96.1%.
`COc1cc(/C=C2\C(=O)N(c3c(Cl)cccc3Cl)c3ccccc32)cc(OC)c1OCCCCCCn1c2ccccc2c(=O)c2ccccc21`: the growth in the experiment with NCI-H23 lung is 103%; in the experiment on NCI-H226 lung it was 95.4%; in the experiment with NCI-H322M lung, 95.7%; in the experiment with HOP-62 NSCLC, 95.4%; with NCI-H460 lung, 110%; in the experiment with HOP-92 NSCLC, 95.9%. Also, the growth in the experiment with NCI-H522 lung was 87.3%; in the experiment with A549/ATCC NSCLC, 109%; with 786-0 renal, 95.5%; in the experiment on COLO 205 colon, 107%; in the experiment with DU-145 prostate it was 104%; in the experiment on K-562 leukemia, 98.8%. Also, the growth in the experiment with MALME-3M melanoma is 106%; in the experiment on MDA-MB-231 breast, 100%; in the experiment on RXF 393 renal, 106%; in the experiment with SF-268 CNS it was 87.6%; in the experiment with SF-295 CNS, 99%; in the experiment with SF-539 CNS, 93.8%. The growth with UACC-257 melanoma was 111%; in the experiment on M14 melanoma it was 93.8%.
For the molecule `Cc1[nH]c(C(=O)Nc2ccc(C(N)=O)cc2NC(C)C)c(Cl)c1Cl`, the growth with NCI-H23 lung is 85.8%; in the experiment with NCI-H226 lung, 91.6%; in the experiment on NCI-H322M lung, 98.7%; in the experiment on HOP-62 NSCLC, 104%; in the experiment with NCI-H460 lung, 93.1%; in the experiment with HOP-92 NSCLC, 72.7%. In addition, the growth with NCI-H522 lung was 79.3%; in the experiment on A549/ATCC NSCLC it was 85.5%; with 786-0 renal it was 91.1%; in the experiment on COLO 205 colon it was 122%; with DU-145 prostate, 100%; with K-562 leukemia it was 85.8%. The growth with MALME-3M melanoma was 94.4%; with MDA-MB-231 breast it was 90.1%; with RXF 393 renal it was 94.7%; in the experiment on SF-268 CNS, 86.5%; with SF-295 CNS it was 100%; in the experiment with SF-539 CNS it was 92.8%. For the same molecule, the growth is 96.2% in the experiment with UACC-257 melanoma and 87.6% with M14 melanoma.
In the case of `Cc1ccccc1CNc1c2ccccc2nc2ccccc12`, the growth was 23.4% in the experiment on NCI-H23 lung; 31.5% with NCI-H226 lung; 29% in the experiment with NCI-H322M lung; 28.1% in the experiment on HOP-62 NSCLC; 6.94% (active) in the experiment with NCI-H460 lung; -1.03% (active) in the experiment with HOP-92 NSCLC. The growth in the experiment with NCI-H522 lung is 50%; in the experiment with A549/ATCC NSCLC it was 19.7%; in the experiment on 786-0 renal, 24.3%; with COLO 205 colon, -18.5% (active); with DU-145 prostate it was 30.6%; in the experiment with K-562 leukemia it was 5.04% (active). In addition, the growth with MALME-3M melanoma is 15.2%; in the experiment on MDA-MB-231 breast, 39.9%; in the experiment with RXF 393 renal it was 7.78% (active); in the experiment on SF-268 CNS it was 42.9%; with SF-295 CNS, 29.5%; in the experiment on SF-539 CNS, 3.3% (active). For the same molecule, the figures for the growth in the experiment on UACC-257 melanoma and with M14 melanoma were 32.7% and 13.1%, respectively.
Regarding `O=C(CCCCNC(=O)c1cc(=O)c(O)co1)Nc1ccccc1`, the growth is 86.2% with NCI-H23 lung; 102% in the experiment on NCI-H226 lung; 102% in the experiment on NCI-H322M lung; 118% in the experiment with HOP-62 NSCLC; 99.5% in the experiment with NCI-H460 lung; 59.1% in the experiment with HOP-92 NSCLC. The growth is -5.93% (active) in the experiment with NCI-H522 lung; 104% with A549/ATCC NSCLC; 101% with 786-0 renal; 67.7% with COLO 205 colon; 104% with DU-145 prostate; 13.3% with K-562 leukemia. In addition, the growth with MALME-3M melanoma is 43%; with MDA-MB-231 breast, 99%; in the experiment on RXF 393 renal, 55.5%; in the experiment on SF-268 CNS, 91%; in the experiment with SF-295 CNS it was 102%; in the experiment with SF-539 CNS, 92.5%. The growth with UACC-257 melanoma was 88.7%; in the experiment with M14 melanoma it was 81.5%.
